# Source: PubChem BioAssay AID1688 (National Center for Advancing Translational Sciences (NCATS), 2009)
# About 2,400 (1.1%) of roughly 220,000 compounds were called active. About 7% were inconclusive and are not listed. Calls come from the whole dose curve; as a rule, active = well fitted inhibition curve with a large enough effect; inconclusive = small, poorly fitted or top-dose-only effect, or effect the other way; inactive = no such curve, though single readings can be large or run the other way. Shown is part of a subset that was picked to be rich in actives. A call without a number means that no potency is given here.
# Assay: qHTS Multiplex Assay to Identify Dual Action Probes in a Cell Model of Huntington: Aggregate Formation (GFP); note: nearly all actives have a fitted effect of over 60% in size
# Conditions: PC12 HttQ103-GFP aggregates, Acumen cytometry, 40 h; series mostly up to 9.22 µM
# How it was run: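 Compounds (qHTS titration) were added to PC12 cells expressing an ecdysone-driven HTT exon 1 Q103–GFP fusion after induction with 100 nM tebufenozide. Aggregate formation was measured as GFP objects in cell lysates.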
# Potency is the fitted concentration of half-maximal effect.
row,SMILES,Potency
1,O=C(O)c1cccc(NC(=O)c2cc(-c3cccc(Cl)c3)nc3ccccc23)c1,inactive
2,COC(=O)C1=C(C)Nc2ncnn2C1c1cccnc1 (configuration not stated),inactive
3,O=P(O)(O)OC[C@H](O)CO,inactive
4,O=C(CNC(=O)C(c1ccccc1)c1ccccc1)N/N=C\c1ccc2c(c1)OCO2,inactive
5,COc1ccc(NS(=O)(=O)c2ccc(NC(=S)NC(=O)CC(C)C)cc2)cc1,22.4 µM (active)
6,O=C1CC(Cc2ccc(Cl)cc2)C(=O)N1c1cc(Cl)ccn1 (configuration not stated),inactive
7,CN(NC(=O)c1ccccc1F)c1nc(C(F)(F)F)nc2ccccc12,inactive
8,COc1ccc2c(c1)OC(O)(C(F)(F)C(F)F)CC2=O (configuration not stated),20 µM (active)
9,O=C(c1ccccc1-c1ccccc1)N1CCOCC1,inactive
10,COCCOCCn1cnc2ccccc21,inactive
11,CC(O)COc1ccccc1 (configuration not stated),inactive
12,COc1cccc(-c2nnc(NC(=O)c3ccc(S(=O)(=O)N(CC(C)C)CC(C)C)cc3)o2)c1,5.01 µM (active)
13,Nc1ccc(C(=O)Nc2ccccc2N)cc1,inactive
14,Cn1c(=O)c(=O)n(C)c2cc(S(=O)(=O)NCCN3CCN(c4ccccc4F)CC3)ccc21,inactive
15,O=C(CN1C(=O)c2cccc3cccc(c23)C1=O)N1CCCCC1,inactive
16,CCOC(=O)CSc1nnc(NC(=O)c2cccc(S(=O)(=O)N3CCCCC3)c2)s1,inactive
17,Cc1cccc(NC(=O)c2sc3nc4c(c(-c5ccco5)c3c2N)CCC4)c1,inactive
18,CC(=O)NC(=O)c1ccccc1O,inactive
19,Cn1nccc1CNC(=O)c1ccnn1C,inactive
20,COC(=O)c1ccc(CN(c2ccccc2OC)S(=O)(=O)c2cccs2)o1,inactive
21,CC(NC(=S)Nc1ccccc1)C(c1cccs1)N1CCOCC1 (configuration not stated),inactive
22,Cc1cccc(Cn2c(SCCO)nc3c2c(=O)n(C)c(=O)n3C)c1,inactive
23,CCN(CC)C(=O)c1sc(NC(=O)c2ccco2)c(C#N)c1C,inactive
24,COc1ccc(C(=O)N/N=C(\C)CC(=O)Nc2ccc(Cl)cn2)cc1,inactive

row,SMILES,Potency
1,NC(=O)C(=O)N/N=C/c1ccc([N+](=O)[O-])o1,inactive
2,O=C1C2C3C=CC(C4CC34)C2C(=O)N1/N=C/c1ccc(-c2ccccc2[N+](=O)[O-])o1 (configuration not stated),25.1 µM (active)
3,COCCNC(=O)c1snc2ccc(Cl)cc12,10 µM (active)
4,O=C(CSc1nc2ccccc2[nH]1)c1cccs1,inactive
5,Clc1cccc(-c2nc(NCC3CCCO3)c3ccccc3n2)c1 (configuration not stated),inactive
6,O=C(CCCN1C(=O)/C(=C\c2ccco2)SC1=S)Nc1cccc2ccccc12,inactive
7,Cc1ccc(C(O)P(=O)(OC(C)C)c2ccc(N(C)C)cc2)cc1 (configuration not stated),inactive
8,O=C(Nc1ccc(Cl)cc1)Nc1ccc(C(=O)N2CCOCC2)cc1,inactive
9,CCOc1ccccc1N1CN(Cc2ccccc2)CNC1=S,inactive
10,CCn1c2ccccc2c2cc(NC(=O)CNC)ccc21,inactive
11,COCCN1C(=O)N[C@@H](c2ccccc2)C(C(=O)OC)=C1C,inactive
12,CC[n+]1c(C)n(-c2ccccc2)c2ccc(NC(C)=O)cc21,3.98 µM (active)
13,O=C(CSc1ncn[nH]1)Nc1ccnc2ccccc12,11.2 µM (active)
14,CN(C)c1ccnc2sc3c(=O)n(Cc4ccccc4)cnc3c12,7.08 µM (active)
15,O=C1CC2(CC(c3ccc(Cl)cc3)=NO2)C(=O)N1c1ccccc1 (configuration not stated),inactive
16,CN(C)S(=O)(=O)c1ccc(NC(=O)COC(=O)Cn2[nH]c(=O)c3ccccc3c2=O)cc1,inactive
17,CCCCC(C(=O)OCC(=O)c1ccc(OC)cc1)N1C(=O)c2ccccc2C1=O (configuration not stated),inactive
18,COc1ccc(CC(=O)NCC(=O)N/N=C/c2cc(Br)ccc2OC)cc1,inactive
19,FC(F)(F)c1ccc(-n2cn[nH]c2=S)cc1,inactive
20,O=C(NCCCN1CCOCC1)c1ccc(N2CCCC2)c([N+](=O)[O-])c1,inactive
21,Cc1nc2ccccc2c(-c2ccccc2)c1C(=O)c1ccccc1,inactive
22,Cc1cc(NCc2cccnc2)no1,inactive
23,C#CCNc1ccc(C(=O)OCC)cc1,inactive
24,Cc1nnc(-c2ccc(Oc3ccc(C)c(C)c3)c([N+](=O)[O-])c2)o1,11.2 µM (active)

row,SMILES,Potency
1,CCOc1cc2c(Cl)ncnc2c(OCC)c1OCC,inactive
2,N#Cc1c(C(F)(F)F)cc(-c2cccs2)nc1N1CCCCC1,inactive
3,COc1ccc(NC(=O)C(C)SCc2ccccc2)cc1 (configuration not stated),inactive
4,O=C(N/N=C/c1ccccc1O)/C(=C/c1ccccc1)CCO,7.94 µM (active)
5,COc1ccc(-c2csc(NC3OC(=O)c4ccccc43)n2)cc1 (configuration not stated),inactive
6,COc1cccc2c(=O)n(CC(=O)N3CCCCCC3)ccc12,inactive
7,CCc1ccc(N(CC)c2ncnc3nc[nH]c23)cc1,10 µM (active)
8,CC(C)(C)c1nnc(NC(=O)C2c3ccccc3Oc3ccccc32)s1,inactive
9,CC(=O)NCC(O)c1ccc([N+](=O)[O-])cc1 (configuration not stated),inactive
10,CCn1c(SCc2ccc(C)cc2)nnc1-c1nn(-c2ccccc2)ccc1=O,inactive
11,C=C(C)CNC(=S)Nc1ccc(S(=O)(=O)Nc2cnc3ccccc3n2)cc1,inactive
12,COc1ccc(Nc2nc(-c3ccccc3)cs2)cc1,inactive
13,CCNc1nc(Oc2ccc(C(=O)OC)cc2)nc(N2CCOCC2)n1,inactive
14,O=C(NC(=O)c1ccccc1N1CCCCC1)Nc1ccc(Br)cc1,inactive
15,Cc1nnc(C)c2c(C)n(N)c(C)c12,inactive
16,CN(NC(=O)c1ccccc1)c1nc2ccccc2nc1C(F)(F)F,inactive
17,O=C(Nc1ccc(N2CCOCC2)nc1)c1c(F)cccc1F,inactive
18,O=C(CC(c1ccccc1)c1cc(Cl)ccc1O)NCCN1CCOCC1 (configuration not stated),inactive
19,CC(=O)Nc1ccc(NC(=O)c2sc3nc4c(c(-c5ccc(C)cc5)c3c2N)CCC4)cc1,inactive
20,CN(c1ccccc1)S(=O)(=O)c1cc(C(=O)OCC(=O)N2CCN(C(=O)c3ccco3)CC2)ccc1Cl,inactive
21,COC(=O)C1=C(C)N(C)C(=S)NC1c1cc(OC)ccc1OC (configuration not stated),inactive
22,CC(=O)Nc1nc(C)c(-c2csc(Nc3ccc(S(N)(=O)=O)cc3)n2)s1,inactive
23,CCOC(=O)c1c(-c2ccc(C)cc2C)csc1NC(=O)CSc1nnnn1C,11.2 µM (active)
24,CC(C)OCCCNc1ncnc2c1[nH]c1ccc(F)cc12,2.24 µM (active)
